From PubChem BioAssay AID2315 (National Center for Advancing Translational Sciences (NCATS), 2010)
Among all 290,000 compounds or so, about 27,000 (9.3%) were called active. The entries come from a sample that favours actives as a whole. Values without a mark were called inactive. Rule as the data show it: active = inhibition mostly above about 28% (no sharp cut-off); inactive = mostly below about 43%.

assay: A qHTS for Small Molecule Inhibitors of Shiga Toxin; settings: Vero cells, Shiga toxin protein synthesis inhibition reporter; at 38.7 µM, stronger effect = higher value; also: 0% is about no effect

Compound | inhibition
Cc1cc(Nc2ccccc2)n(CCC#N)n1 | -1.92%
O=C(Cc1nn[nH]n1)NCCC1=CCCCC1 | -11.6%
COc1ccc(NC(=O)C(CC(C)C)NC(=O)C2CCC(C)CC2)cc1 (stereo not given) | 35.8%
Cc1cc(C)c(S(=O)(=O)c2ccc(F)cc2C)c(=O)[nH]1 | 3.7%
Cc1cc(C(F)(F)F)nc(SCC(=O)Nc2nccs2)n1 | -9.67%
COc1ccc(C(=O)Nc2cc(C)c(NC(=O)c3ccccc3OC)cn2)cc1 | 37%
Cc1nc([N+](=O)[O-])cn1CC(=O)Nc1ccc2c(c1)OCO2 | -7.53%
O=C(COc1ccc2c(c1)CCC2)N1CCN(c2ccc(F)cc2)CC1 | -11.3%
Cc1ccc(Nc2nc(N3CCOCC3)nc(N3CCOCC3)n2)cc1Cl | 5.42%
Cc1c(NC(=O)c2cccnc2)c(=O)n(-c2ccccc2)n1C | 12.2%
COc1cccc(N(CC(=O)NC2CCCCCC2)S(=O)(=O)c2ccccc2)c1 | -29.3%
CC(=O)Nc1ccc(NS(=O)(=O)c2ccc3c(c2)NC(=O)CC(=O)N3)cc1 | -11.9%
O=C(Nc1ccccc1)Nc1ccccc1C(=O)NCc1ccco1 | 17.2%
CC(C)(C)n1nc2c(c1NC(=O)c1cc3ccccc3o1)CSC2 | -8.8%
CCOC(=O)/C(C#N)=C/c1ccc(N2CCCCC2)cc1 | 111% (active)
O=C(Cn1ncc2c3ccccc3n(Cc3ccccc3)c2c1=O)NCCCN1CCOCC1 | 10.5%
CCc1nnc(NC(=O)c2cccc(S(=O)(=O)N(C)c3ccc(OC)cc3)c2)s1 | -10.6%
O=C(Nc1ccc(Br)cc1)c1cc(S(=O)(=O)Nc2ccccn2)ccc1Cl | -18.3%
CN(C(=O)CN1C(=O)/C(=C/c2ccc(Cl)cc2)SC1=S)C1CCS(=O)(=O)C1 (stereo not given) | -7.14%
Cc1cc(S(=O)(=O)Nc2ccc(C(=O)NCC(c3ccco3)N3CCCC3)cc2)ccc1F (stereo not given) | -11.6%

Compound | inhibition
CCOC(=O)CC1COCCN1C(=O)c1cc(COc2ccc(F)c(F)c2)on1 (stereo not given) | 72.8% (active)
Oc1ccc(CNc2ccccc2O)cc1 | 120% (active)
O=C(O)c1ccc(N/N=C/c2cn(-c3ccccc3)nc2-c2cccs2)cc1 | 46.3%
Cc1cccc(N(C(=O)c2sc(C)nc2C)C(C(=O)NCC2CCCO2)c2ccccc2)c1 (stereo not given) | -10.3%
O=C(O)CCC(=O)Nc1ccc(OCC2CCCO2)cc1 (stereo not given) | 4.1%
O=C(NCc1ccccn1)[C@]1(C(F)(F)F)C[C@H](CCc2ccccc2)CCCO1 | -3.98%
Cc1cccc(NS(=O)(=O)c2ccc(-c3cnc(C4CC4)o3)cc2)c1 | 14.4%
O=C(Nc1ccc(S(=O)(=O)N2CCCCC2)cc1)C1CC(=O)N(c2ccc(F)cc2)C1 (stereo not given) | 29.9%
Cc1ccc(-c2csc(-c3c[nH]c4ccccc34)n2)cc1 | 111% (active)
COCCCNC(=O)/C(C#N)=C/c1c(N2CCCCCC2)nc2ccccn2c1=O | -3.53%
Cc1ccccc1C(=O)NC(=S)NC1CC1 | 24.6%
COC(=O)COc1ccc2c(=O)c(Oc3ccccc3Br)coc2c1 | -7.5%
NC(=O)C1CCCN(CC(=O)N2CCN(c3ccccc3)CC2)C1 (stereo not given) | -5.2%
O=C(O)CSc1c2c(nc3cc(C(=O)Nc4cccc(C(F)(F)F)c4)ccc13)CCCC2 | -3.73%
COCC(=O)N1CCCC(C(=O)c2ccc(C(F)(F)F)cc2)C1 (stereo not given) | -8.8%
CCOC(=O)N1CCN(C(=O)c2cn(C)c3ccc(S(=O)(=O)N(CC)CC)cc3c2=O)CC1 | 2.57%
O=C(CC1NCCc2ccccc21)Nc1cccc(Cl)c1 (stereo not given) | 51.4% (active)
O=C(CSc1nnc(-c2c[nH]c3ccccc23)o1)c1ccccc1 | 22.5% (active)
O=C(NC1CCCC1)c1cc(-c2ccccc2)on1 | 157% (active)
CCOC(=O)C1CCCN(S(=O)(=O)c2ccc3c(c2)C(C)(C)C(=O)N3C)C1 (stereo not given) | -10.9%

Compound | inhibition
CCOc1ccc(C(=O)Nc2ccc(S(=O)(=O)Nc3cc(C)on3)cc2)cc1 | -6.4%
CCOC(=O)CSc1nnc(-c2ccc([N+](=O)[O-])cc2)o1 | 7.13%
CN(C)CCNc1ccc(-c2n[nH]c(=O)c3ccccc23)cc1[N+](=O)[O-] | -10.6%
Cc1ccc(C)c(N2C(=O)CS/C2=N\NC(=O)c2ccccc2Cl)c1 | -31.2%
Cc1c(Cl)cccc1NC(=O)NCCCN1CCCC1=O | 29.4%
CCc1nn(CCCC(=O)NC(C)c2ccccc2)c(=O)c2cc3occc3n12 (stereo not given) | 11.1%
Cc1cc(C)c(S(=O)(=O)c2cc(F)ccc2C)c(=O)[nH]1 | -5.17%
COc1cccc(CNS(=O)(=O)c2ccc3c(c2)N(C(C)=O)CCS3)c1 | -13.7%
O=C(O)c1ccccc1-c1ccccc1C(=O)NCc1cccnc1 | -3.52%
COc1cc(Cl)ccc1OCc1cc(C(=O)N(C)CCc2c(C)n[nH]c2C)no1 | 18.3%
CCc1c(C)nc2cc(-c3cccs3)[nH]n2c1=O | 153% (active)
O=C1c2ccccc2NC(c2ccc(-c3cccc(Cl)c3)o2)N1O (stereo not given) | 58.1% (active)
CCn1cc(CN2CCC(C(=O)Nc3cccc(-c4cccc(Cl)c4)c3)CC2)cn1 | -25.7%
COc1ccc(/C=C/c2noc(-c3ccccc3OC(C)=O)n2)cc1 | 50.5% (active)
CC/C(C)=N/Nc1nc2sc3c(c2c(=O)[nH]1)CC(C)(C)OC3 | 42.5% (active)
COCCCNc1nc2c(-c3cccc(C)c3)nnn2c2ccc(Cl)cc12 | 9.32%
Cc1cc(N(C)C)nc(Cl)n1 | -9.68%
COC(=O)COc1ccc2c(c1C)O/C(=C\c1ccco1)C2=O | 15%
CCOC(=O)c1ccc(NC(=S)N2CCCC2)cc1 | 8.67%
Cc1nc2cc(-c3ccc(F)cc3)nn2c(N2CCOCC2)c1C | 62.6%
